SRC1 TRFRET art – flags TR-FRET format artefacts in PPARgamma SRC-1 recruitment agonist screen; TR-FRET ratio at 8 µM; hit rate 0.34% among 99,000; TR-FRET detection artefact counter-screen, emission ratio; stronger effect = higher value; in the data active = TR-FRET ratio above about 2300
PPARg SRC-1 ag – promotes SRC-1 coactivator recruitment by human PPARgamma | P37231 | PPARgamma-SRC-1 coactivator recruitment biochemical assay | activation, % at 8 µM | hit rate 0.41% among 200,000 | AID 631; in the data active = activation above about 19%;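 also: 0% = DMSO and 100% = reference agonist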
Target sequence (P37231 whole entry, looked up): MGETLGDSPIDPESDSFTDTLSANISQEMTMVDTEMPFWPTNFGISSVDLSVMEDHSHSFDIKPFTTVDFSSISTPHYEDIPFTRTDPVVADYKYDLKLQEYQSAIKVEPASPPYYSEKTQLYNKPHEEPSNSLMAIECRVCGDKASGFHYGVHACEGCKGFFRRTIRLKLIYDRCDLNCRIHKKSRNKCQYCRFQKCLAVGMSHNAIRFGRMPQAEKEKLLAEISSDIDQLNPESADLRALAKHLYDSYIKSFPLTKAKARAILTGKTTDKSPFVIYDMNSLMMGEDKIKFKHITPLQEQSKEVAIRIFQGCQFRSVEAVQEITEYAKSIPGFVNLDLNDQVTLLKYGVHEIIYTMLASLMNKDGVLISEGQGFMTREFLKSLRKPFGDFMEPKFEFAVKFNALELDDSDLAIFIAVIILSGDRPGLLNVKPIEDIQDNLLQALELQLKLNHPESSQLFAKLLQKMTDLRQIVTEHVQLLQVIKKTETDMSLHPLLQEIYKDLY
TR-FRET SRC-2 ct – TR-FRET artefact, counter-screen to PPARgamma/SRC-2 agonist assay; stronger effect = higher value; TR-FRET ratio at 8 µM; hit rate 0.4% among 200,000; AID 1049
PPARg SRC-3 ag – agonists of human PPARgamma SRC-3 coactivator recruitment | P37231 | biochemical PPARgamma/SRC-3 coactivator recruitment assay | activation, % at 8 µM | hit rate 0.26% among 200,000 | AID 731; in the data active = activation above about 23%;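 also: 0% = DMSO and 100% = reference agonist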
PPARg SRC-2 ag – PPARgamma-driven SRC-2 recruitment agonism | hit rate 0.34% among 200,000 | activation, % at 8 µM | P37231 | PPARgamma LBD-SRC-2 recruitment, biochemical | AID 1032; in the data active = activation above about 22%;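 also: 0% = vehicle and 100% = reference agonist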
SRC3 TRFRET art – TR-FRET artefact, counter-screen to PPARgamma/SRC-3 agonist assay. hit rate 0.39% among 99,000. AID 1048. TR-FRET ratio at 8 µM. PPARgamma/SRC-3 format; stronger effect = higher value
An asterisk follows results filed as active. In the library only some 0.9% were active in any assay of this set; here they are far more common. Rule as the data show it, unless noted: active = TR-FRET ratio above about 2000; inactive = the rest.

What do the screens show for `CCCn1c(NC(=O)c2ccc(F)cc2)nc2ccccc21`?
SRC1 TRFRET art: 1892; PPARg SRC-1 ag: -1.3; TR-FRET SRC-2 ct: 1479; PPARg SRC-3 ag: 3.4; PPARg SRC-2 ag: 2.1; SRC3 TRFRET art: 1516

What do the screens show for `CN(C)S(=O)(=O)c1cccc(NC(=O)COC(=O)c2cc(-c3cccc(Br)c3)nc3ccccc23)c1`?
SRC1 TRFRET art: 2585*; PPARg SRC-1 ag: 4.3; TR-FRET SRC-2 ct: 2575*; PPARg SRC-3 ag: 25.5*; PPARg SRC-2 ag: 8.2; SRC3 TRFRET art: 3725*

How did CCC1CCCCN1C(=O)COc1ccccc1NC(C)=O (stereo unspecified) do in these assays?
SRC1 TRFRET art: 1929; PPARg SRC-1 ag: -4.6; TR-FRET SRC-2 ct: 1387; PPARg SRC-3 ag: 6.1; PPARg SRC-2 ag: 10.0; SRC3 TRFRET art: 1445

What do the screens show for `CC1CC(C)(C)NC(=S)N1CCCC(=O)N1CCN(c2ccccc2F)CC1` (stereo unspecified)?
SRC1 TRFRET art: 2350*; PPARg SRC-1 ag: 11.4; TR-FRET SRC-2 ct: 1431; PPARg SRC-3 ag: -3.2; PPARg SRC-2 ag: -6.2; SRC3 TRFRET art: 1491

What do the screens show for `S=C(c1ccc(-c2ccc(Cl)cc2)o1)N1CCCCC1`?
PPARg SRC-1 ag: -1.6; TR-FRET SRC-2 ct: 1533; PPARg SRC-3 ag: -0.8; PPARg SRC-2 ag: -5.7

How did CCSC1=N/C(=C\c2ccc(OC)cc2)C(=O)N1 do in these assays?
SRC1 TRFRET art: 1935; PPARg SRC-1 ag: 7.6; TR-FRET SRC-2 ct: 1665; PPARg SRC-3 ag: 7.6; PPARg SRC-2 ag: -2.1; SRC3 TRFRET art: 1829

Results for CN(C)S(=O)(=O)Nc1cc(Cl)cc(Cl)c1 ?
SRC1 TRFRET art: 1923; PPARg SRC-1 ag: 1.7; TR-FRET SRC-2 ct: 1487; PPARg SRC-3 ag: 0.8; PPARg SRC-2 ag: 4.6; SRC3 TRFRET art: 1582

Results for CCN(CC)C(=O)c1cn(CCC#N)nc1-c1ccc2c(c1)OCCO2 ?
SRC1 TRFRET art: 2134; PPARg SRC-1 ag: 12.1; TR-FRET SRC-2 ct: 1582; PPARg SRC-3 ag: 2.9; PPARg SRC-2 ag: 4.8; SRC3 TRFRET art: 1364

What do the screens show for `CCc1nc2ccc(C(=O)Nc3nnc(C)s3)cc2nc1CC`?
SRC1 TRFRET art: 6131*; PPARg SRC-1 ag: 477.8*; TR-FRET SRC-2 ct: 1452; PPARg SRC-3 ag: 2.2; PPARg SRC-2 ag: -2.5; SRC3 TRFRET art: 1708

What do the screens show for `O=c1[nH]c(=S)[nH]c2sccc12`?
SRC1 TRFRET art: 2108; PPARg SRC-1 ag: -1.3; TR-FRET SRC-2 ct: 2050*; PPARg SRC-3 ag: 5.5; PPARg SRC-2 ag: 7.5; SRC3 TRFRET art: 1856

Results for O=C(O)c1cc(-c2cccs2)nn1-c1cccc(Cl)c1 ?
SRC1 TRFRET art: 1898; PPARg SRC-1 ag: 5.7; TR-FRET SRC-2 ct: 1488; PPARg SRC-3 ag: 3.8; PPARg SRC-2 ag: -3.7; SRC3 TRFRET art: 1777

What do the screens show for `Cc1nc(N2CCCCC2)c2c(C)c(C(=O)Nc3cccc(C(F)(F)F)c3)sc2n1`?
SRC1 TRFRET art: 2255; PPARg SRC-1 ag: 6.6; TR-FRET SRC-2 ct: 1762; PPARg SRC-3 ag: 12.4; PPARg SRC-2 ag: 13.8; SRC3 TRFRET art: 2057*

Results for CCOC(=O)Cn1c(=NC(=O)c2cc(-c3cccs3)nc3ccccc23)sc2cc(S(N)(=O)=O)ccc21 ?
SRC1 TRFRET art: 1942; PPARg SRC-1 ag: 10.8; TR-FRET SRC-2 ct: 1552; PPARg SRC-3 ag: 6.5; PPARg SRC-2 ag: 6.7; SRC3 TRFRET art: 2342*

How did Cc1cc(NC(=O)CSc2nc3cc(Cl)ccc3s2)no1 do in these assays?
PPARg SRC-1 ag: -0.3; TR-FRET SRC-2 ct: 1623; PPARg SRC-3 ag: 18.6; PPARg SRC-2 ag: 3.0

What do the screens show for `O=Cc1cnc(N2CCOCC2)nc1`?
SRC1 TRFRET art: 1734; PPARg SRC-1 ag: 8.9; TR-FRET SRC-2 ct: 1765; PPARg SRC-3 ag: 2.2; PPARg SRC-2 ag: 6.3; SRC3 TRFRET art: 1781

What do the screens show for `COc1ccc(Cl)cc1/C=C(\C#N)C(N)=O`?
SRC1 TRFRET art: 1837; PPARg SRC-1 ag: -3.4; TR-FRET SRC-2 ct: 1430; PPARg SRC-3 ag: -3.7; PPARg SRC-2 ag: -0.4; SRC3 TRFRET art: 1560

How did COC(=O)c1c(NC(=S)Nc2ccc(C(=O)N3CCOCC3)cc2)sc2c1CCC2 do in these assays?
SRC1 TRFRET art: 2132; PPARg SRC-1 ag: 17.8; TR-FRET SRC-2 ct: 1929; PPARg SRC-3 ag: 9.2; PPARg SRC-2 ag: 13.3; SRC3 TRFRET art: 2231*

How did CCN(CC)C(=O)c1c(Cl)nc(C)c([N+](=O)[O-])c1C do in these assays?
SRC1 TRFRET art: 1567; PPARg SRC-1 ag: -1.1; TR-FRET SRC-2 ct: 1347; PPARg SRC-3 ag: -3.5; PPARg SRC-2 ag: -9.3; SRC3 TRFRET art: 1545

What do the screens show for `NC(=S)Nc1cccc2cc3ccccc3cc12`?
PPARg SRC-1 ag: 13.7; TR-FRET SRC-2 ct: 1632; PPARg SRC-3 ag: 15.9; PPARg SRC-2 ag: 22.3*

Results for O=[N+]([O-])c1ccccc1-c1ccc(C(=S)N2CCCC2)o1 ?
SRC1 TRFRET art: 2075; PPARg SRC-1 ag: 3.6; TR-FRET SRC-2 ct: 1992*; PPARg SRC-3 ag: 1.4; PPARg SRC-2 ag: 5.4; SRC3 TRFRET art: 1731

How did O=c1c2oc3ccccc3c2ncn1Cc1ccccc1F do in these assays?
PPARg SRC-1 ag: -0.9; TR-FRET SRC-2 ct: 1439; PPARg SRC-3 ag: 1.4; PPARg SRC-2 ag: 6.4

What do the screens show for `Cc1cc(C)c(S(=O)(=O)Nc2ccc3[nH]c(=O)[nH]c3c2)c(C)c1`?
SRC1 TRFRET art: 1785; PPARg SRC-1 ag: 22.3*; TR-FRET SRC-2 ct: 1779; PPARg SRC-3 ag: 6.9; PPARg SRC-2 ag: 4.5; SRC3 TRFRET art: 1529

How did O=C(OCn1ncc(Br)c(Br)c1=O)c1ccccc1Cl do in these assays?
PPARg SRC-1 ag: 6.0; TR-FRET SRC-2 ct: 1784; PPARg SRC-3 ag: 21.2; PPARg SRC-2 ag: 18.8

What do the screens show for `CCOC(=O)/C(C#N)=C\N(C)C`?
PPARg SRC-1 ag: -4.1; TR-FRET SRC-2 ct: 1498; PPARg SRC-3 ag: 6.5; PPARg SRC-2 ag: 7.9

How did COC(=O)c1c(NC(=O)Cc2ccccc2)sc(C)c1C do in these assays?
PPARg SRC-1 ag: -4.0; TR-FRET SRC-2 ct: 1586; PPARg SRC-3 ag: -7.6; PPARg SRC-2 ag: -0.6

What do the screens show for `O=C(Cc1ccc(Cl)cc1)Nc1ccc2oc(-c3ccncc3)nc2c1`?
PPARg SRC-1 ag: 5.8; TR-FRET SRC-2 ct: 1678; PPARg SRC-3 ag: 0.9; PPARg SRC-2 ag: 9.2

Results for CCCOc1cc(N(CC)CC)ccc1/C=C(/C#N)c1nc2ccc(C)cc2[nH]1 ?
PPARg SRC-1 ag: 2.4; TR-FRET SRC-2 ct: 2008*; PPARg SRC-3 ag: 4.7; PPARg SRC-2 ag: 37.3*

How did COc1ccc(Nc2nc(S(=O)(=O)c3ccc(C)cc3)c(Cl)s2)cc1 do in these assays?
SRC1 TRFRET art: 2100; PPARg SRC-1 ag: 6.3; TR-FRET SRC-2 ct: 1709; PPARg SRC-3 ag: 22.9*; PPARg SRC-2 ag: 3.4; SRC3 TRFRET art: 1860

What do the screens show for `Cc1nc(SCC(=O)Nc2ccc(F)cc2)c(C#N)c(C)c1CC(=O)c1ccc(Br)cc1`?
PPARg SRC-1 ag: 21.7*; TR-FRET SRC-2 ct: 1535; PPARg SRC-3 ag: 8.1; PPARg SRC-2 ag: 8.3

High-throughput results as filed in PubChem.
